# In all, about 39,000 compounds went through this assay and about 1,500 (3.8%) were called active. The entries come from a sample that favours actives as a whole.
# Test system: HSkMC (human skeletal muscle cells)
# Test: cytotoxicity call (relative viability < 0.9)
# Conditions: 10 µM
row,Structure (SMILES),cytotoxicity call
1,O=C1[C@@H]2[C@H](C(=O)N1c1ccccc1)C13COC[C@H](c4ccccc4)N1C(=O)C2(C(=O)NCc1ccccc1)O3 (stereo not given in full),inactive
2,COc1cccc2c1C(=O)c1c(O)c3c(c(O)c1C2=O)CC(O)(C(=O)CO)CC3OC1CC(N)C(O)C(C)O1 (stereo not given) [listing 1 of 2 here],inactive
3,CO[C@@]1(NC(=O)[C@@H](C(=O)O)c2ccc(O)cc2)C(=O)N2C(C(=O)O)=C(CSc3nnnn3C)CO[C@@H]21,inactive
4,COc1cc(C(=O)N2CCC(N3CCN(C)CC3)CC2)ccc1Nc1ncc2c(n1)N(C)c1ccccc1C(=O)N2C,inactive
5,C[C@@H]1CN([C@H](C)CO)C(=O)Cc2cc(NS(=O)(=O)c3ccc(F)cc3)ccc2O[C@@H]1CN(C)Cc1ccc(Oc2ccccc2)cc1,active
6,COc1cccc2c1C(=O)c1c(O)c3c(c(O)c1C2=O)CC(O)(C(=O)CO)CC3OC1CC(N)C(O)C(C)O1 (stereo not given) [listing 2 of 2 here],active
7,C[C@H](CO)N1C[C@H](C)[C@@H](CN(C)C(=O)CCCN(C)C)OCCCC[C@H](C)Oc2ccc(NS(=O)(=O)c3cn(C)cn3)cc2C1=O,inactive
8,COc1cccc(NC(=O)N2C[C@H](O)COC[C@@H]3O[C@@H](CC(=O)NC4Cc5ccccc5C4)CC[C@H]32)c1,inactive
9,O=C(C[C@@H]1CC=CC[C@@H](NC(=O)OCC2c3ccccc3-c3ccccc32)C(=O)OC[C@@H](Cc2ccccc2)NC1=O)N[C@@H](CO)Cc1ccccc1,inactive
10,C[C@@H]1CN([C@H](C)CO)C(=O)c2cccc(NC(=O)Nc3cccc4ccccc34)c2O[C@H]1CN(C)C(=O)Nc1cccc2ccccc12,active
11,C[C@H]1CN([C@@H](C)CO)C(=O)c2cc(NC(=O)Nc3ccc(F)cc3)ccc2O[C@@H]1CN(C)CC1CCCCC1,inactive
12,O=C(O)c1cc(O)c(O)c(O)c1 [listing 2 of 2 here],inactive
13,COc1cc(-c2ccc(NN=C3C=Cc4c(S(=O)(=O)O)cc(S(=O)(=O)O)c(N)c4C3=O)c(OC)c2)ccc1NN=C1C=Cc2c(S(=O)(=O)O)cc(S(=O)(=O)O)c(N)c2C1=O,active
14,Cc1ccc(C(N)=S)c(=O)[nH]1,inactive
15,O=C(N[C@H](c1ccc(F)cc1)c1ccc2ccccc2n1)C1CCN(Cc2cccc(C(F)(F)F)c2)CC1,active
16,C[C@@H]1CCCCO[C@@H](CN(C)CC2CCCCC2)[C@H](C)CN([C@H](C)CO)C(=O)c2cc(NC(=O)Nc3ccc(C(F)(F)F)cc3)ccc2O1,active
17,C[C@@H]1O[C@@H](O[C@@H]2CC[C@@]3(C)[C@@H](CC[C@]4(C)[C@@H]3CC=C3[C@@H]5CC(C)(C)CC[C@]5(C(=O)O[C@@H]5O[C@H](CO[C@@H]6O[C@H](CO)[C@@H](O)[C@H](O)[C@H]6O)[C@@H](O)[C@H](O)[C@H]5O)CC[C@]34C)[C@]2(C)CO)[C@H](O)[C@H](O[C@@H]2OC[C@@H](O)[C@H](O)[C@H]2O)[C@H]1O,inactive
18,N=C(N)N.O=C(O)O,inactive
19,COc1ccc(NC(=O)Nc2ccc3c(c2)CC(=O)N([C@H](C)CO)C[C@@H](C)[C@@H](CN(C)Cc2ccc(Cl)c(Cl)c2)O3)cc1,active
20,C[C@@H]1CN([C@H](C)CO)C(=O)c2cc(NC(=O)Cc3ccccc3)ccc2O[C@@H]1CN(C)Cc1ccc(Oc2ccccc2)cc1,inactive
21,COc1ccc(CN(C)C[C@H]2Oc3ccc(NC(=O)Nc4ccc(C(F)(F)F)cc4)cc3C(=O)N([C@@H](C)CO)C[C@H]2C)cc1,active
22,C[C@@H]1CCCCO[C@@H](CN(C)S(=O)(=O)c2cn(C)cn2)[C@H](C)CN([C@@H](C)CO)C(=O)c2cc(NS(=O)(=O)c3ccc(F)cc3)ccc2O1,inactive
23,Cn1nc(-c2ccccn2)nc2c(=O)n(C)c(=O)nc1-2,active
24,C[C@H]1CCCCO[C@H](CN(C)Cc2ccc(C(F)(F)F)cc2)[C@@H](C)CN([C@@H](C)CO)C(=O)c2cc(NC(=O)Nc3ccc(C(F)(F)F)cc3)ccc2O1,inactive
25,C[C@@H]1CCCCO[C@H](CN(C)C(=O)NC2CCCCC2)[C@@H](C)CN([C@@H](C)CO)C(=O)c2cc(NC(=O)Nc3ccc(C(F)(F)F)cc3)ccc2O1,inactive

row,Structure (SMILES),cytotoxicity call
1,C[C@H]1CCCCO[C@@H](CN(C)C(=O)NC2CCCCC2)[C@@H](C)CN([C@@H](C)CO)C(=O)c2cc(NC(=O)Nc3ccc(C(F)(F)F)cc3)ccc2O1,inactive
2,O=C(OC[C@H]1O[C@@H](OC(=O)c2cc(O)c(O)c(O)c2)[C@H](O)[C@@H](O)[C@@H]1O)c1cc(O)c(O)c(O)c1,inactive
3,C[C@H]1CCCCO[C@H](CN(C)C(=O)Nc2ccc(F)cc2)[C@@H](C)CN([C@@H](C)CO)C(=O)c2cc(NC(=O)Nc3ccc(F)cc3)ccc2O1,inactive
4,O=C1CN(S(=O)(=O)Cc2ccccc2)C[C@H]2[C@@H](c3ccc(C#Cc4ccc(F)cc4)cc3)[C@@H](CO)N12,inactive
5,Cc1ccc(S[C@]2(C(=O)O)CC(=O)N(Cc3ccccc3C(F)(F)F)[C@@H]2c2ccc(CO)cc2)cc1,inactive
6,Cc1ccc(S(=O)(=O)Nc2ccc3c(c2)C(=O)N([C@H](C)CO)C[C@@H](C)[C@H](CN(C)C(=O)Nc2cccc4ccccc24)OCCCC[C@H](C)O3)cc1,inactive
7,CC(C)NC(=O)Nc1ccc2c(c1)CC(=O)N([C@@H](C)CO)C[C@@H](C)[C@@H](CN(C)Cc1ccc(Oc3ccccc3)cc1)O2,inactive
8,C[C@@H]1CCCCO[C@@H](CN(C)C(=O)Nc2cccc3ccccc23)[C@H](C)CN([C@@H](C)CO)C(=O)c2cc(NC(=O)Nc3cccc4ccccc34)ccc2O1,active
9,COc1ccc(CNC(=O)[C@H](c2ccc(C)cc2)N(Cc2cccs2)C(=O)c2ccc3c(c2)OCCO3)cc1,active
10,COc1ccc(NC(=O)Nc2cccc3c2O[C@H](CN(C)Cc2ccc(-c4ccccc4)cc2)[C@@H](C)CN([C@@H](C)CO)C3=O)cc1,active
11,Cc1ccc(S(=O)(=O)Nc2cccc3c2O[C@@H](CN(C)C(=O)Nc2cccc4ccccc24)[C@H](C)CN([C@@H](C)CO)C3=O)cc1,inactive
12,CCS(=O)(=O)Nc1ccc2c(c1)C(=O)N(C)[C@H]1CC[C@H](CC(=O)N3CCN(C)CC3)O[C@@H]1CO2,inactive
13,C[C@H](CO)N1C[C@H](C)[C@@H](CN(C)C(=O)Nc2ccccc2)Oc2ccc(NC(=O)CCCCCC(=O)Nc3ccccc3N)cc2C1=O,inactive
14,COc1ccccc1-c1cccc(-c2nc(C(=O)NCc3ccncc3)cc3c2[C@H](CCO)N([S@@](=O)C(C)(C)C)C3)c1,active
15,CNC[C@H]1Oc2c(NS(=O)(=O)c3cn(C)cn3)cccc2C(=O)N([C@H](C)CO)C[C@@H]1C,inactive
16,CN(C)C(=O)c1ccc(-c2cccc(-c3nc(C(=O)NC4CCCC4)cc4c3[C@H](CCO)N([S@@](=O)C(C)(C)C)C4)c2)cc1,inactive
17,CS(=O)(=O)Nc1ccc2c(c1)[C@@H]1C[C@H](CC(=O)NCc3ccc(-c4ccccc4)cc3)O[C@@H](CO)[C@@H]1O2,inactive
18,COc1ccccc1C#Cc1ccc2c(c1)O[C@H](CN(C)Cc1ccncc1)[C@H](C)CN([C@H](C)CO)S2(=O)=O,inactive
19,C[C@@H]1CN([C@H](C)CO)C(=O)c2cc(NC(=O)Nc3ccc4c(c3)OCO4)ccc2O[C@H]1CN(C)Cc1ccc(C(F)(F)F)cc1,inactive
20,Nc1ncnc2c1ncn2[C@@H]1O[C@H](CO)[C@@H](O)[C@@H]1O,inactive
21,Cc1cc(NC(=O)CCCC(=O)O)n(C)n1,inactive
22,Cc1ccc(S(=O)(=O)Nc2ccc3c(c2)CC(=O)N([C@H](C)CO)C[C@@H](C)[C@H](CN(C)Cc2ccc(C(F)(F)F)cc2)O3)cc1,inactive
23,Cc1noc(C)c1S(=O)(=O)N(C)C[C@H]1Oc2ccc(NS(C)(=O)=O)cc2CC(=O)N([C@H](C)CO)C[C@@H]1C,inactive
24,COc1ccc(NC(=O)Nc2ccc3c(c2)C(=O)N([C@H](C)CO)C[C@H](C)[C@@H](CN(C)C(=O)Nc2c(C)noc2C)OCCCC[C@@H](C)O3)cc1,inactive
25,[O-][NH2+]N1CCCCC1,inactive

row,Structure (SMILES),cytotoxicity call
1,CN1C(=O)c2cc(NC(=O)c3ccc(F)c(F)c3)ccc2OC[C@@H]2O[C@H](CC(=O)N3CCOCC3)CC[C@@H]21,inactive
2,C[C@H](CO)N1C[C@H](C)[C@H](CN(C)C(=O)Nc2cccc3ccccc23)Oc2c(NC(=O)Nc3ccc(C(F)(F)F)cc3)cccc2C1=O,inactive
3,COc1ccc(S(=O)(=O)N(C)C[C@H]2Oc3ccc(NC(=O)Cc4ccccc4)cc3C(=O)N([C@H](C)CO)C[C@@H]2C)cc1,active
4,CCCNC(=O)[C@@]1(Sc2ccc(C)cc2)CC(=O)N(Cc2ccccc2C(F)(F)F)[C@@H]1c1ccc(CO)cc1,inactive
5,O=C(N[C@@H](c1cccnc1)c1ccc2c(c1)OCO2)C1CCN(CCOc2ccc(Cl)cc2Cl)CC1,inactive
6,C[C@@H]1CN([C@@H](C)CO)C(=O)c2cc(NC(=O)Nc3ccc(F)cc3)ccc2O[C@H]1CN(C)S(=O)(=O)c1cn(C)cn1,inactive
7,O=C(O)c1cc(O)c(O)c(O)c1 [listing 1 of 2 here],active
8,COc1cccc(-n2cc(C(=O)NO)nn2)c1,inactive
9,CCN(CC)CCOc1ccc2c(c1)C(=O)c1cc(OCCN(CC)CC)ccc1-2,inactive
10,CC(=O)N1Cc2cc(C(=O)NCc3cc(F)cc(F)c3)nc(-c3cccc(C4=CCCC4)c3)c2[C@H]1CCO,inactive
11,C[C@@H]1CCCCO[C@H](CN(C)C(=O)Nc2cccc3ccccc23)[C@@H](C)CN([C@H](C)CO)C(=O)c2cc(NC(=O)C3CCCCC3)ccc2O1,inactive
12,NC(=O)N1C(=O)[C@H]2[C@H](C1=O)[C@H]1C=C(CCCO)[C@@H]2[C@H](c2ccc(CN3CCCC3)cc2)N1Cc1sc2ccccc2c1Cl,inactive
13,COc1ccc(-c2cnc3c(c2)C(=O)N([C@H](C)CO)C[C@H](C)[C@H](CN(C)C(=O)Cc2ccncc2)O3)cc1,inactive
14,C[C@H]1CN([C@@H](C)CO)C(=O)Cc2cc(NS(=O)(=O)c3ccc(F)cc3)ccc2O[C@H]1CN(C)S(=O)(=O)c1cn(C)cn1,inactive
15,C[C@@H]1CN([C@H](C)CO)C(=O)c2cccc(NC(=O)Nc3ccccc3)c2O[C@@H]1CN(C)Cc1ccc(-c2ccccc2)cc1,inactive
16,Cc1ccc(S(=O)(=O)Nc2ccc3c(c2)C(=O)N([C@H](C)CO)C[C@H](C)[C@H](CN(C)Cc2ccc(Cl)c(Cl)c2)OCCCC[C@H](C)O3)cc1,inactive
17,C/C=C/c1cccc(-c2nc(C(=O)NCc3ccccc3)cc3c2[C@H](CCO)N([S@@](=O)C(C)(C)C)C3)c1,inactive
18,Oc1ccc(Cl)c2cccnc12 [listing 2 of 2 here],active
19,C[C@H]1CCCCO[C@H](CN(C)C(=O)Nc2cccc3ccccc23)[C@@H](C)CN([C@@H](C)CO)C(=O)c2cc(N(C)C)ccc2O1,inactive
20,Oc1ccc(Cl)c2cccnc12 [listing 1 of 2 here],inactive
21,C[C@@H]1CN([C@H](C)CO)C(=O)Cc2cc(NC(=O)Nc3ccc(C(F)(F)F)cc3)ccc2O[C@@H]1CN(C)CC1CCCCC1,active
22,COc1ccc(NC(=O)Nc2ccc3c(c2)C(=O)N([C@@H](C)CO)C[C@@H](C)[C@H](CN(C)Cc2ccc(C(F)(F)F)cc2)O3)cc1,inactive
23,CC(=O)OCC(=O)NCCCOc1cccc(CN2CCCCC2)c1.Cl,inactive
24,C[C@@H]1CN([C@@H](C)CO)C(=O)c2cc(NS(=O)(=O)c3ccc(Cl)cc3)ccc2O[C@@H]1CN(C)Cc1ccc(C(F)(F)F)cc1,active
25,CC(C)NC(=O)Nc1ccc2c(c1)C(=O)N([C@@H](C)CO)C[C@H](C)[C@H](CN(C)S(=O)(=O)c1cccs1)O2,inactive

# Source: the antibiotic and cytotoxicity screens of Wong et al. (2023)
